Assay in all cases: log2 ratio of Biotin-Ahx-Ub-VS probe labelling (fragment/DMSO); higher = less target engagement (more negative = stronger competition), active = hit call of the paper (q ≤ 0.05, log2 ratio ≤ -1)
What all share (settings): compound concentration: 200 uM; treatment time: 3 h

Experiment [1] addresses T1, OTUD6B (UniProt Q8N6M0).
T1 sequence (whole entry): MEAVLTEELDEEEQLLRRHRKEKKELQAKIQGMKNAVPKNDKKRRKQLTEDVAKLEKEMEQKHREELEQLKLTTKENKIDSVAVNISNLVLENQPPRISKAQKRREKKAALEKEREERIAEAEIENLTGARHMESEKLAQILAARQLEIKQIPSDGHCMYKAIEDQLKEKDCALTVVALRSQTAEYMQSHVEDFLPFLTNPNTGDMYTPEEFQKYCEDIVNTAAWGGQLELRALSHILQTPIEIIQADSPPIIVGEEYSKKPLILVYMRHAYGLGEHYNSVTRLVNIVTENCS
The gist of the method: (§1)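 HEK293T lysate, 495 µg per sample in Tris/CHAPS/IGEPAL buffer with protease inhibitors, was treated in triplicate with fragment at 200 µM or vehicle for 3 h and then with Biotin-Ahx-Ub-VS at 0.5 µM final for 1 h. Labelled DUBs were NeutrAvidin-enriched, digested with LysC and trypsin, and run by diaPASEF LC-MS/MS. Spectronaut label-free quantities were global-median-normalised, and values are average log2 fragment/vehicle ratios by unpaired t-test on proteins with ≥2 unique peptides.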

Experiment [2] deals with T2, OTUD7B (UniProt Q6GQQ9).
T2 sequence (whole entry): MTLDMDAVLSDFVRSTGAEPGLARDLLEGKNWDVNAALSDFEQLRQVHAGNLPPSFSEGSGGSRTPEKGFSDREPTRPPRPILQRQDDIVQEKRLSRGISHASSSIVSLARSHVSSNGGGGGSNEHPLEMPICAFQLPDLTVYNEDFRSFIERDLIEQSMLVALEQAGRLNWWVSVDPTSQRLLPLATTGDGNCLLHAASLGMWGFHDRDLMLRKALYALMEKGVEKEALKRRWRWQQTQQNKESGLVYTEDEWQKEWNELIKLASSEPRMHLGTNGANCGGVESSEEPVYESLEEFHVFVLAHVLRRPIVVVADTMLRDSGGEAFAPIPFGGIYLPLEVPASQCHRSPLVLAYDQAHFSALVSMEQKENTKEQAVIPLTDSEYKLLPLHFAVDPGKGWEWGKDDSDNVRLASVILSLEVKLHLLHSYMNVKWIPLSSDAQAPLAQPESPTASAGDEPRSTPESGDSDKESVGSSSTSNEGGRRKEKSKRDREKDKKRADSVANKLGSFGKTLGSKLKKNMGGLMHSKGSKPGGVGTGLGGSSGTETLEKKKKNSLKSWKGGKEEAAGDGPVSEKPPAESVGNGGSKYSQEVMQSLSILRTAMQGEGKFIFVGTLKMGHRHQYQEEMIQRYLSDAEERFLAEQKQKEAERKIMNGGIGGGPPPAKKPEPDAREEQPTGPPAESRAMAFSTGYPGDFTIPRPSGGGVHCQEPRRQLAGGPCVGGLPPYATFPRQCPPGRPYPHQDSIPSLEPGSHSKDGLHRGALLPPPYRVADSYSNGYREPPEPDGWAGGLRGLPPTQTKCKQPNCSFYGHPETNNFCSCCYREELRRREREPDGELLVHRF
The method in brief: as §1

Experiment [3] concerns the target PRPF8 (UniProt Q6P2Q9). The method in brief:
as §1

The target in experiment [4] is T3, PSMD7 (UniProt P51665).
T3 sequence (whole entry): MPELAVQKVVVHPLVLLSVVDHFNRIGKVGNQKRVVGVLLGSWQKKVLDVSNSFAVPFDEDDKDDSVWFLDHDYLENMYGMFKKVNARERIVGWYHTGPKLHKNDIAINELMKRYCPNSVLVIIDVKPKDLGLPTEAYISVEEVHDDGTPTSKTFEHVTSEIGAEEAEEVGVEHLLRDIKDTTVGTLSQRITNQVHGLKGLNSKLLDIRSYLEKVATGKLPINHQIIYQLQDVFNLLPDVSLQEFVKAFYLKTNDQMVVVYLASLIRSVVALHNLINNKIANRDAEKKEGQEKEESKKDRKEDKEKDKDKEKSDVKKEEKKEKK
The method in brief: as §1

The target of experiment [5] is UCHL1 (UniProt P09936). The gist of the method: as §1
Chain of UCHL1 (P09936 whole entry, looked up): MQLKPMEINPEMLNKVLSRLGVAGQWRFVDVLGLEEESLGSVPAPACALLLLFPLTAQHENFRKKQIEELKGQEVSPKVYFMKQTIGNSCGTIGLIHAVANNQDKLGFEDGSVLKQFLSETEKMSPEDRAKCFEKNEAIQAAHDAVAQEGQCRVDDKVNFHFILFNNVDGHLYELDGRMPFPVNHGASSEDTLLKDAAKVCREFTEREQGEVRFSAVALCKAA
The target of experiment [6] is T4, UCHL3 (UniProt P15374).
T4 sequence (whole entry): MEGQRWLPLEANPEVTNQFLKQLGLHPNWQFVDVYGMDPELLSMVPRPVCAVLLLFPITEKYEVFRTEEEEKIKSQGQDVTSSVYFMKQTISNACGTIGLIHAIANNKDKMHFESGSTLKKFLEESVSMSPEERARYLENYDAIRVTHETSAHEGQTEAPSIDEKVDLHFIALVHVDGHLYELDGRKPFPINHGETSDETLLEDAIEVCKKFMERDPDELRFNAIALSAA
The gist of the method:
as §1

The target in experiment [7] is T5, UCHL5 (UniProt Q9Y5K5).
T5 sequence (whole entry): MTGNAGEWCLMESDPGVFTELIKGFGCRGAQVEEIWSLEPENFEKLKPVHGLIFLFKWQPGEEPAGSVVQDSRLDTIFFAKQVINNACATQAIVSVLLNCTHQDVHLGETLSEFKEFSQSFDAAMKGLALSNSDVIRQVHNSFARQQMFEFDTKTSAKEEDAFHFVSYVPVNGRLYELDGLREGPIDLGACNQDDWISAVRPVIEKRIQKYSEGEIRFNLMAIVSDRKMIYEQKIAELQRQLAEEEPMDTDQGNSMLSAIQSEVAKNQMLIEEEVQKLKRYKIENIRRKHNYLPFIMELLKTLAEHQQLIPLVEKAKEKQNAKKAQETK
The gist of the method: as §1

Experiment [8] addresses USP10 (UniProt Q14694). The gist of the method:
as §1

For experiment [9], the target named is T6, USP15 (UniProt Q9Y4E8).
T6 sequence (whole entry): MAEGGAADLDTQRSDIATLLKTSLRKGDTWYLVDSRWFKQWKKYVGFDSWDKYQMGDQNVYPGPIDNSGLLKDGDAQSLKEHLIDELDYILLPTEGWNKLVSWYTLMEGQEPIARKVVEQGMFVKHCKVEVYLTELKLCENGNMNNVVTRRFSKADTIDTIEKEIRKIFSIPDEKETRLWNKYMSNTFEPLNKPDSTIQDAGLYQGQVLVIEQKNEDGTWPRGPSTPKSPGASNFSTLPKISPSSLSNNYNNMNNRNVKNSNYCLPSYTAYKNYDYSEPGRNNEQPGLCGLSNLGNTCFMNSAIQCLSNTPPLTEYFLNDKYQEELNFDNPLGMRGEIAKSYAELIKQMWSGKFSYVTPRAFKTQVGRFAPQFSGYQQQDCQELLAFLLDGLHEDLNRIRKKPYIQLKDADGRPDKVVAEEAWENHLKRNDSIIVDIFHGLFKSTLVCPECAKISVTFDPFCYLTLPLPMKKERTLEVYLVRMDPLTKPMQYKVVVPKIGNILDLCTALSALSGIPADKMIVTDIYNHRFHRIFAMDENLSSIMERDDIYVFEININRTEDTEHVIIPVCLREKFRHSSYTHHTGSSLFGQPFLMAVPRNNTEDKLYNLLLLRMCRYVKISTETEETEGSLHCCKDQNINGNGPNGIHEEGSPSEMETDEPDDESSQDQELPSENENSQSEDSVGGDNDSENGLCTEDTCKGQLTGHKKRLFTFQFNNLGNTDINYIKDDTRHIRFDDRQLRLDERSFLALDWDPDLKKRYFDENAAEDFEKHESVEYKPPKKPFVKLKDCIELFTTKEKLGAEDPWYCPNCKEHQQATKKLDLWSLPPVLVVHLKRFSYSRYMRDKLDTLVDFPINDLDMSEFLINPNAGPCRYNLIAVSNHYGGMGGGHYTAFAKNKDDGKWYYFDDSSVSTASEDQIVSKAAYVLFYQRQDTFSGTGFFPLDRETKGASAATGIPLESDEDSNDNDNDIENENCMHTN
The method in brief:
as §1

The target of experiment [10] is USP16 (UniProt Q9Y5T5). The method in brief:
as §1

SMILES strings stand for the structures. Unmarked numbers belong to inactive results.

Chain of USP16 (Q9Y5T5 whole entry, looked up): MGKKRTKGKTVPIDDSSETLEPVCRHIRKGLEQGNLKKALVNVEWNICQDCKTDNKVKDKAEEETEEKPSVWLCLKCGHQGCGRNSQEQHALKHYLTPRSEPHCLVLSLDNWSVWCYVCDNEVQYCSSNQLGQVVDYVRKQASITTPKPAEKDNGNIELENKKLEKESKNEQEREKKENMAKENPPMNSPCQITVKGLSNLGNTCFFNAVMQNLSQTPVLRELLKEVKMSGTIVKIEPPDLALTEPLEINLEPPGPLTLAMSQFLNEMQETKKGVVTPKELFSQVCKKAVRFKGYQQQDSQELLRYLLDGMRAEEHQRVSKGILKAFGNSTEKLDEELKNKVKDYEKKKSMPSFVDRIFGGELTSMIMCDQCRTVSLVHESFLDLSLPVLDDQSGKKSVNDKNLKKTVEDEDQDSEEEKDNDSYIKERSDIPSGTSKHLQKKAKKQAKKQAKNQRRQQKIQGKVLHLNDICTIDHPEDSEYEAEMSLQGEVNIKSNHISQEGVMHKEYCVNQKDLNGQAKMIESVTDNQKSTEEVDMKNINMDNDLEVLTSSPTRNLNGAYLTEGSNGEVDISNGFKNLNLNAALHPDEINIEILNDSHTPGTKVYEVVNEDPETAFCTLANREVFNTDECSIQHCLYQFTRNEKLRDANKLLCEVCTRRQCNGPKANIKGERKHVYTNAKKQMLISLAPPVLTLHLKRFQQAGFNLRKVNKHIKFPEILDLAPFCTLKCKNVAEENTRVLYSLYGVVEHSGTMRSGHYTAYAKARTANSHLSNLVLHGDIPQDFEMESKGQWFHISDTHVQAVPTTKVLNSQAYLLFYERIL
Chain of USP10 (Q14694 whole entry): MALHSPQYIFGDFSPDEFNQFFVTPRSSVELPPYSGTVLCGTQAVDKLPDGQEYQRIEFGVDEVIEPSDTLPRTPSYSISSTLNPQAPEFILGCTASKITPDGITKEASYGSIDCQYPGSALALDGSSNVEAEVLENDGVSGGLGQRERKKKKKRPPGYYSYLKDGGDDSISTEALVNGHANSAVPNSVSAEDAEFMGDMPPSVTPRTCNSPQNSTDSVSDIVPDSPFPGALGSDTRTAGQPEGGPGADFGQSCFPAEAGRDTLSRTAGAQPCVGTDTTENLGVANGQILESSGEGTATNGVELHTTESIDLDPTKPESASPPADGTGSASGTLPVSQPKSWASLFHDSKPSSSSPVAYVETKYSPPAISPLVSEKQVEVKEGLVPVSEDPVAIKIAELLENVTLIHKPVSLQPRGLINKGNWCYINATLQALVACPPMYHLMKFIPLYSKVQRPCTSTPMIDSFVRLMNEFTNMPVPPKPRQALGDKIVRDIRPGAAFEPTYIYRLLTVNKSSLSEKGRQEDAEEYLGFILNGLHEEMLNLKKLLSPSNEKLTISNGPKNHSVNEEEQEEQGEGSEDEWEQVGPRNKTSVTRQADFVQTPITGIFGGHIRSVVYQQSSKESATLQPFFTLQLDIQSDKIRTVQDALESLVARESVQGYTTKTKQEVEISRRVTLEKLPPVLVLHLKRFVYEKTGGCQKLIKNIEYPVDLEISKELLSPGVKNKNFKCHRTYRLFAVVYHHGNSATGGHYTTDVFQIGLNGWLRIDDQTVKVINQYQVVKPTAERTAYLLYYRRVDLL

Consider `CC(=O)Nc1ccc(NC(=O)CCl)cc1`, for which the “log2 ratio of Biotin-Ahx-Ub-VS probe labelling” value in [1] is -0.276; in experiment [2], -1.13 (active); in experiment [3], 0.0134; in experiment [4], -0.163; in experiment [5] it was -0.918; in [6], 0.206. Also, the “log2 ratio of Biotin-Ahx-Ub-VS probe labelling” value in [7] is -0.201; in experiment [8] it was -0.113; in experiment [9], -0.154; in experiment [10] it was -0.288.

(Values after the supplement of paper PMC11732987, “Enantioselective OTUD7B fragment discovery through chemoproteomics screening and high-throughput optimisation” (Communications Chemistry, 2025).)
